A selection follows.
CYP2C19 act – increases human CYP2C19 enzyme activity. activation factor at 5 µM. P33261. recombinant CYP2C19, luciferin-H EGE luminescence; active compounds read high; 0 = fully inhibited enzyme, 1 = untreated enzyme. 96,000 tested, under 10 active. AID 1025;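 active = activation factor of at least 2 at 5 µM in the primary screen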
CD11b adhes inh – blocks human CD11b/CD18 adhesion to fibrinogen. P05107+P11215. K562 CD11b/CD18 adhesion to fibrinogen, ATPlite luminescence; Mn2+ added to activate the integrin. inhibition, % at 10 µM. 93,000 tested, 0.54% active;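 active = primary inhibition of 50% or more at 10 µM, then 40% or more on retest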
CYP2C19 inh – blocks human cytochrome P450 2C19; P33261; CYP2C19 Supersomes, luciferin-H EGE luminescence, 30 min; inhibition, % at 5 µM; 96,000 tested, 21% active; AID 778;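 active = CYP2C19 inhibition above a set limit at 5 µM in the primary screen, cut at about 50% in these data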
CYP2C9 inh – inhibitors of human CYP2C9. P11712. CYP2C9 Supersomes, luciferin-H conversion, luminescence. inhibition, % at 5 µM. 96,000 tested, 20% active. AID 777;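 active = blocking of liver enzyme CYP2C9 beyond about 50% at 5 µM, limit read from the data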
Target sequence (P11712 whole entry, looked up): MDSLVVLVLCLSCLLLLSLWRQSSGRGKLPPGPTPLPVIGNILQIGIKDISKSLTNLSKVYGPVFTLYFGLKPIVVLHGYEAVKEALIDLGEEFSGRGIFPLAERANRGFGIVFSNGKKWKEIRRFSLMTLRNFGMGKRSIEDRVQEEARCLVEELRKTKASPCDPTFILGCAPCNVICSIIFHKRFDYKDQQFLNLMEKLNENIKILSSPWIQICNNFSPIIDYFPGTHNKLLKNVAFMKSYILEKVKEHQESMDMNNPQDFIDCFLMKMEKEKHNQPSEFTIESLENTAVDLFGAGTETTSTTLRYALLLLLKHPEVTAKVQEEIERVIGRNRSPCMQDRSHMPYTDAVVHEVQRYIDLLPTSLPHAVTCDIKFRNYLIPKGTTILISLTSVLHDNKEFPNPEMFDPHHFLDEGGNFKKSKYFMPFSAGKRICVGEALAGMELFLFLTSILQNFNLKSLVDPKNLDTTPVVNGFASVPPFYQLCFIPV
CYP2C9 activ – activators of human CYP2C9 | recombinant CYP2C9, luciferin-H conversion, luminescence; active compounds read high; factor 1 = untreated enzyme, 0 = blocked | 96,000 tested, 1.4% active | AID 1024 | activation factor at 5 µM;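 active = activation factor of 2 or more for CYP2C9 at a 5 µM dose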
Mac1 fbg enh – enhancers of human CD11b/CD18 binding to fibrinogen | P05107+P11215 | K562 CD11b/CD18 adhesion to fibrinogen, ATPlite luminescence | activation, % at 10 µM | 93,000 tested, 0.07% active | AID 1499;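 active = 10 µM primary screen giving 50% or more activity, confirmed by 40% or more on retest at that dose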
Of the large screens only hits and unclear results are named; the others gave an inactive call.

O=C(CCCOc1ccccc1)NCC1CCCO1 (configuration not stated)	none
Cc1ccc(S(=O)(=O)N2CCCC(C(=O)NCC3COCCO3)C2)cc1 (configuration not stated)	none
COC(=O)COc1ccc(S(=O)(=O)NCc2ccco2)cc1Cl	CYP2C19 inh 58
COC(=O)C(NC(=O)c1ccccc1)=C1CCCCC1	none
CCC1(C)C(Nc2c(C)cccc2C)=NC(=S)N1c1ccc(NC(C)=O)cc1 (configuration not stated)	none (no result: CYP2C19 act, CYP2C19 inh, CYP2C9 inh, CYP2C9 activ)
O=c1[nH]nc(Cc2ccc(Cl)cc2Cl)c2ccccc12	none
O=C(NCc1ccncc1)c1ccc(Br)cc1	CYP2C19 inh 51
O=C(CN1C(=O)c2ccccc2S1(=O)=O)c1ccccc1	none
Cc1nc2cc(CC(=O)O)ccc2o1	none (no result: CD11b adhes inh, Mac1 fbg enh)
O=C1/C(=C\c2cccnc2)CCc2ccccc21	CYP2C19 inh 75
Cc1ccccc1NS(=O)(=O)c1cc(C(N)=O)ccc1C	CYP2C19 inh 97
CC(=O)Nc1cc(NC(C)=O)cc(C(=O)NC(C)(C)C)c1	none
O=C(Nc1nc2ccccc2s1)c1cnccn1	CYP2C19 inh 65
Cc1cc(NC(=O)c2sccc2C)n(-c2cccc(Cl)c2)n1	CYP2C19 inh 96, CYP2C9 inh 52
OC1(c2ccccc2)C/C(=N\n2cnnc2)C=C1c1ccccc1 (configuration not stated)	CYP2C19 inh 99, CYP2C9 inh 95
Cc1ccc2[nH]c(=O)c(CN(CC3CCCO3)S(=O)(=O)c3cccc4nsnc34)cc2c1 (configuration not stated)	CYP2C19 inh 79.2, CYP2C9 inh 90.6
FC(F)(F)C(Oc1nc(NC2CCCCC2)nc(N2CCOCC2)n1)C(F)(F)F	none
COc1ccccc1NC(=O)COc1cc(C)nc(C(C)C)n1	none
O=C(CSc1nc2c(c(=O)n1-c1ccc(Cl)cc1)SCC2)Nc1ccc2c(c1)OCCO2	none
COc1ccc(N2C(=O)CC(n3c(CCCCO)nc4ccccc43)C2=O)cc1 (configuration not stated)	none
CCNC(=S)NNC(=O)Cn1nc(C)cc1C	none
COc1ccc(C2c3c(-c4cc(Cl)c(C)cc4O)n[nH]c3C(=O)N2Cc2cccnc2)cc1OC (configuration not stated)	CYP2C19 inh 85.7, CYP2C9 inh 92.7
COc1ccccc1CNc1nc2nc(C)c(Cl)c(=O)n2[nH]1	CYP2C9 inh 61.1
CCc1c(C)sc(NC(=O)c2cc(-c3ccc(OC)c(OC)c3)on2)c1C#N	none
Cc1cc(C)nc(NC(=O)C(C)C)n1	none
CN(C)CCCNS(=O)(=O)c1ccc(Oc2ncc(C(F)(F)F)cc2Cl)cc1	none
O=C(COc1cccc(NC(=O)c2ccco2)c1)c1ccccc1	none
Cc1nnsc1NC(=O)OCCCl	none
CCOc1ccc(S(=O)(=O)Nc2cc(OC)ccc2OC)cc1	CYP2C19 inh 100, CYP2C9 inh 55
O=C(O)COc1ccc(=O)n(-c2ccccc2)n1	none
Cc1ccc(OCC(=O)N2CCN(C(=O)CCC3CCCC3)CC2)cc1	CYP2C19 inh 56.2, CYP2C9 inh 55.5
CCOC(=O)c1nnn(-c2nonc2N)c1-c1cccc2ccccc12	CYP2C19 inh 98.1, CYP2C9 inh 83.7
O=C(C[n+]1ccc(-c2nnc3n2CCC3)cc1)c1ccc(Cl)cc1	none (no result: CYP2C19 act, CYP2C19 inh, CYP2C9 inh, CYP2C9 activ)
CC(C)(C)NC(=O)C(c1ccccc1)N(Cc1ccco1)C(=O)c1csnn1 (configuration not stated)	none
COc1ccc(Cl)cc1NC(=O)Nc1cccc([N+](=O)[O-])c1C	none
COc1ccc2nc(NC(=O)CSc3nc4cccnc4n3C)sc2c1	none (no result: CD11b adhes inh)
COc1ccccc1OCC(=O)N1CCN(c2ccccc2OC)CC1	none
O=C(COc1ccccc1)Nn1cnc2ccccc21	none
COc1ccccc1CN=C1NC(=O)C(CC(=O)Nc2ccc(OC)c(OC)c2)S1 (configuration not stated)	none
CCC(C)[C@@H](NC(=O)OC(C)(C)C)c1nnc(S(=O)(=O)Cc2cccc(C)c2)o1 (some centres not stated)	none
CSc1nc(-c2ccccc2)nc(N)c1C(C)=O	CYP2C9 inh 62.7
Cc1ccc(NC2=NC(c3ccccc3)n3c(nc(C)cc3=O)N2)c(C)c1 (configuration not stated)	CYP2C19 inh 82.6 (no result: CD11b adhes inh, Mac1 fbg enh)
N#Cc1ccccc1NC(=O)COC(=O)c1ccc(S(=O)(=O)N2CCCC2)cc1	none
O=C1CC(N2CCC(c3nc4ccccc4o3)CC2)C(=O)N1Cc1cccs1 (configuration not stated)	none
CCOc1ccc(-c2cc(C(=O)NCCCN3CCN(CC)CC3)c3ccccc3n2)cc1	none
CCOC(=O)N1CCN(C(c2ccc(F)cc2)c2sc3nc(C)nn3c2O)CC1 (configuration not stated)	none
CC(C)(C)NC(=O)CN(Cc1cccs1)C(=O)CCC(=O)Nc1nccs1	none (no result: CD11b adhes inh, Mac1 fbg enh)
COc1cc(CSc2ncn[nH]2)c(OC)cc1CSc1ncn[nH]1	CYP2C19 inh 62
COc1ccc(/C(O)=C2/C(=O)C(=O)N(CCCN(C)C)C2c2ccc(C)o2)cc1Cl (configuration not stated)	none
CC(NC(=O)COC(=O)c1cn(-c2ccccc2)nc1-c1cccs1)c1ccccc1 (configuration not stated)	CYP2C9 inh 66.8
CC(=O)OCc1c(C(F)(F)F)nn(C)c1Sc1ccccc1	CYP2C19 inh 90 (no result: CD11b adhes inh, Mac1 fbg enh)
CC(C)CCNc1nc2c(c(=O)n(Cc3cccc(F)c3)c(=O)n2C)n1C	CYP2C19 inh 88, CYP2C9 inh 85
COCCNC(=O)CCc1c(C)nc2c(-c3ccc(F)cc3)c(C)nn2c1C	none
Cc1ccc(-c2nn(CC(=O)NCC3CCCO3)c(=O)c3ccccc23)cc1 (configuration not stated)	none
O=C(NCCN1CCOCC1)c1csc2c1CCCCC2	none (no result: CD11b adhes inh, Mac1 fbg enh)
CCOc1ccc(Nc2c3c(nc4ncnn24)CC(C)CC3)cc1 (configuration not stated)	CYP2C19 inh 52
CSc1ccccc1NC(=O)CN(C)CC(=O)Nc1ccc(Cl)cc1F	none (no result: CYP2C19 act, CYP2C19 inh, CYP2C9 inh, CYP2C9 activ)
COC(=O)c1cc2ccsc2n1Cc1cc(=O)n2ccccc2n1	CYP2C19 inh 53, CYP2C9 inh 92
Cn1c(=O)[nH]c(=O)c2c1nc(N1CCNCC1)n2Cc1cccc2ccccc12	none
COc1ccc(-c2c(C)n([O-])c(C)c(C)[n+]2=O)cc1	none
CC(Sc1nnnn1C)C(=O)Nc1ccc(Oc2ccccc2)cc1 (configuration not stated)	CYP2C19 inh 63 (no result: CD11b adhes inh, Mac1 fbg enh)
NC(=O)Cn1c2[n+](c3ccccc31)CC(O)CS2 (configuration not stated)	none
CC(=O)c1cccc(NC(=O)N2CCCC2C(=O)NC2CCCCC2)c1 (configuration not stated)	none
O=C(N/N=C/c1ccncc1)/C(=C/c1ccccc1)NC(=O)c1ccccc1	CYP2C19 inh 51.0, CYP2C9 inh 78.7
Cc1cc[n+](-c2nc3ccccc3nc2[N-]S(=O)(=O)c2ccccc2)cc1	none (no result: CYP2C19 act, CYP2C19 inh, CYP2C9 inh, CYP2C9 activ)
N#CC(C#N)=Cc1ccc(OC(=O)c2ccccn2)cc1	none (no result: CYP2C19 act, CYP2C19 inh, CYP2C9 inh, CYP2C9 activ)
Cc1cccc(NC(=O)c2cccc(Cn3cc(Br)c([N+](=O)[O-])n3)c2)c1C	none
O=C1CC(C(F)(F)C(F)(F)C(F)(F)C(F)F)=Nc2ccccc2N1	CYP2C19 inh 60.3
COc1cc(OC)c(OC)cc1/C=N/NC(=S)NCC1CCCO1 (configuration not stated)	CYP2C9 inh 65.2

From PubChem BioAssay
